Source: PubChem BioAssay
A selection: hits, their analogues and other compounds. The true share with any hit is near 3.2%.
AmpC detergent: AmpC beta-lactamase inhibition with detergent present. P00811. AmpC hydrolysis of nitrocefin, absorbance 480 nm, 0.01% Triton. Potency, µM (titrated, usually from 114 µM), for the others: top-dose activity change, negative = inhibition, usual class: inhibitors. 370,000 compounds, 0.041% hits. AID 485294;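 note: 0% = no-compound wells and -100% = no-enzyme wells; nearly all actives have a fitted effect of over 25% in size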
Target sequence (P00811 whole entry, looked up): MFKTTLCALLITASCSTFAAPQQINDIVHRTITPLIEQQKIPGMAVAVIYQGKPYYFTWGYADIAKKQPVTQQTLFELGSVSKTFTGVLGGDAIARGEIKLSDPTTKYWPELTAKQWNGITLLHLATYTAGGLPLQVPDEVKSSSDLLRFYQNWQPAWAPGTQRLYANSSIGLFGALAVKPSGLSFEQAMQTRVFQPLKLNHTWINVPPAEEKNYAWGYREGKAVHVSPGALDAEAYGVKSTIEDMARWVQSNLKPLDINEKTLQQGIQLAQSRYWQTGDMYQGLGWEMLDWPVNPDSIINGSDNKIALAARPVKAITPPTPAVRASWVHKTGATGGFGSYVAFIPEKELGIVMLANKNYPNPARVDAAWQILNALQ
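20 mM phosphate pH 7.0 + 0.01% (detergent screen) or 0.0001% Triton X-100; 5.3 nM AmpC reagent; cpd preinc 15 min RT; nitrocefin (800 uM stock) to start; A480 q20 s × 4 min; Activity was normalised to no-enzyme and no-compound control wells.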
AMA1 RON2 block: inhibitors of Plasmodium falciparum AMA1-RON2 interaction; AlphaScreen AMA1-biotinylated RON2 peptide binding; Potency, µM (highest dose often 58.2 µM), for inactives: at the highest dose activity change, negative = inhibition, most hits filed as inhibitors; AID 720542; 360,000 compounds, 0.2% hits;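 note: 0% = vehicle wells and -100% = peptide control; nearly all actives have a fitted effect of over 45% in size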
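AMA1 (3D7) with his tag at 25 nM final met compounds first, then biotinylated RON2 peptide at 25 nM; detection used donor plus acceptor beads, 10 µg/mL apiece, read by AlphaScreen after 30 min at room temperature.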
RE007 growth inh: less growth of the S. pombe RE007 Vpr strain | S. pombe RE007 Vpr strain, BacTiter-Glo ATP luminescence, 24 h | Potency, µM (top dose mostly 92.2 µM), inactives show at the highest dose activity change, negative = less growth, usual class: inhibitors | 360,000 compounds, 0.21% hits; active = well fitted falling curve with a large enough effect; inconclusive = small, poorly fitted or top-dose-only effect; inactive = no such curve, though single readings can be large or run the other way; note: nearly all actives have a fitted effect of over 50% in size
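Fission yeast RE007 carrying one integrated HIV-1 vpr copy, seeded at OD 0.01 in PMG+AL medium with 23 nL pinned compound. Grown 24 h at 30 degrees; viability read by BacTiter-Glo luminescence after 5 min.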
AmpC inh no detg: inhibitors of E. coli AmpC beta-lactamase without detergent | 330,000 compounds, 0.52% hits | AID 485341 | AmpC nitrocefin hydrolysis, absorbance 480 nm, 0.0001% Triton | Potency, µM (top dose mostly 57.1 µM), inactives show top-dose activity change, negative = inhibition, hits mostly inhibitors | P00811;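 note: plate controls were no compound for no effect and no enzyme for full effect; nearly all actives have a fitted effect of over 20% in size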
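20 mM phosphate pH 7.0 + 0.01% (detergent screen) or 0.0001% Triton X-100; 5.3 nM AmpC reagent; cpd preinc 15 min RT; nitrocefin (800 uM stock) to start; A480 q20 s × 4 min; Activity was normalised to no-enzyme and no-compound control wells.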
Sm TGR block: inhibitors of Schistosoma mansoni thioredoxin glutathione reductase. 360,000 compounds, 3% hits. AID 485364. Q962Y6. purified TGR, DTNB reduction, TNB absorbance 405 nm. Potency, µM (titrated, usually from 114 µM), for the others: at the top dose activity change, negative = inhibition, hits mostly inhibitors; note: nearly all actives have a fitted effect of over 60% in size
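TGR 20 nM + NADPH 100 uM (dispensed conc.), cpd preinc 15 min RT; start with NADPH (500 uM addition) then DTNB (15 mM addition). Kinetic TNB absorbance, 405 nm filter. Four-parameter Hill fit across titration.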
The depositor's hits bear a star; u = inconclusive; x = no result given; [ ] = remark or other dose. Unless noted, calls come from the whole dose curve; as a rule, active = well fitted curve in the direction sought with a large enough effect; inconclusive = small, poorly fitted or top-dose-only effect, or another doubt; inactive = no such curve, though single readings can be large; an effect the other way counts as inactive or inconclusive. Unless noted, % is set by controls: 0 for no effect and ±100 for the full control effect; potency is the fitted concentration of half-maximal effect.

SMILES | AmpC detergent | AMA1 RON2 block | RE007 growth inh | AmpC inh no detg | Sm TGR block
O=C(Nc1cccc(-n2cnnn2)c1)c1cc(Cl)ccc1Cl | 2% | -8% | 7% | -25% | -8%
COc1ccc(CN(Cc2ccco2)c2cnc(S(C)(=O)=O)nc2C(=O)Nc2ccc(C)c(C)c2)cc1 | -4% | x | x | x | 1%
CC(=O)OCCN(C)c1cc(SC(C)C)c2nonc2c1[N+](=O)[O-] | 2% | 2% | 1% | 10% | 0.71µM*
CCn1c(=O)c2cc(C(=O)NCCc3ccc(OC)c(OC)c3)sc2c2ccccc21 | -5% | x | x | x | -2%
CCCCS(=O)(=O)c1nc(-c2ccc(Br)cc2)cc(-c2ccccc2)c1C#N | 12% | x | x | x | 0%
CCc1ccc(NC(=O)c2sc3nc4n(c(=O)c3c2C)CCC4)cc1 | -5% | 6% | -6% | 168% | -9%
O=C(Cn1ncc2c(=O)oc3ccccc3c21)NCc1ccccc1Cl | 5% | x | x | x | 3%
CCOc1ccccc1NC(=O)C(=O)c1cc(C)n(-c2cccc(C)c2C)c1C | 1% | x | x | x | -11%
COc1ccc(C(=O)NC(=S)Nc2ccc(CN3CCOCC3)cc2)cc1Br | u | 20% | -3% | 134% | 14µM*
CCc1ccc2[nH]c(=O)c(CN(Cc3ccccc3OC)Cc3nnnn3Cc3ccco3)cc2c1 | u | -10% | 0% | 0% | u
O=C1c2cc(CO)cc(O)c2C(=O)c2c(O[C@@H]3OC(CO)[C@@H](O)[C@@H](O)[C@@H]3O)cccc21 (stereo not given in full) | x | -10% | -2% | x | x
O=C(CSc1nnc(-c2cccnc2)n1Cc1ccco1)N1CCc2ccccc21 | -11% | -4% | 8% | 78% | 45µM*
Cc1ccc(C(=O)N2CCN(c3ccc(NC(=O)c4ccc(Br)o4)cc3)CC2)cc1 | 0% | -24% | 12% | 34% | 9%
CCOC(=O)c1c(S(=O)(=O)N2CCN(c3cc(Cl)ccc3C)CC2)c(C)n(C)c1C | 16% | x | x | x | 8%
CCOc1ccc2[nH]c(=O)c(CN(Cc3ccco3)C(CC)c3nnnn3Cc3ccccc3)cc2c1 (stereo not given) | -12% | 7% | 20% | -1% | 16µM*
COc1ccc(C2C(=O)N(C3CCC(C)CC3)CC(=O)N2C2CCCC2)cc1OC (stereo not given) | 7% | x | x | x | 3%
CC1(C)CC(=O)C2=C(C1)OC(N)=C(C#N)C2Cc1ccccc1 (stereo not given) | -3% | 2% | -2% | 0.32µM* | -32%
Cc1nc(N)c(C#N)c(-c2ccc3c(c2)OCO3)c1C | -22% | 0% | 25% | -19% | 6%
Cc1nc(CSc2nsc(/C=C/N(C)C)c2C#N)cs1 | 0% | -11% | 8% | 20µM* | -1%
O=C(CSc1ccccc1)N1CCN(C(=O)c2ccco2)CC1 | -1% | 11% | -1% | -11% | u
Cc1ccc(/C=C/C(=O)Nc2nn[nH]n2)o1 | -7% | -15% | 3% | -7% | 20µM*
CCCCC(=O)N/N=C/c1c(O)n(Cc2ccco2)c(=O)[nH]c1=O | u | 16% | 11% | -21% | u
CCC(C)NC(=O)c1ccc2nc(CCc3ccccc3)oc2c1 (stereo not given) | -1% | x | x | x | -4%
O=C1CC(c2ccco2)Sc2nc3ccccc3n21 (stereo not given) | -10% | 0% | u | -24% | 50µM*
COc1ccc(CNC(=O)Cc2c(C)c3c(cc(C)c4c(C)coc43)oc2=O)cc1OC | 16% | x | x | x | 1%
SMILES | AmpC detergent | AMA1 RON2 block | RE007 growth inh | AmpC inh no detg | Sm TGR block
Cc1cc2c(cc(C(=O)NCCCN3CCOCC3)n2Cc2ccc(Cl)cc2)o1 | 4% | 5% | 0% | 190% | 35µM*
CC(C)(C)OC(=O)N[C@@H](Cc1ccccc1)c1nnc(S(=O)(=O)Cc2ccccc2)o1 | 18µM* | x | x | u | 0.63µM*
CN(C)c1ccc(Sc2ccc3nc(N)nc(N)c3c2)cc1 | x | 10µM* | -1% | x | x
CC1(C)Cc2c(sc3[nH]c(=S)n(Cc4ccco4)c(=O)c23)CO1 | 2% | 46% | -4% | -17% | -24%
COC(=O)c1ccc(Cl)cc1NC(=O)N1CCC(CN2CCC(C)CC2)CC1 | 19% | x | x | x | 4%
CCOc1ccc(N(CC(=O)NCc2ccco2)S(=O)(=O)c2ccc(OC)c(OC)c2)cc1 | -1% | 0% | 1% | 53% | 32µM*
N=C1C=CC=C2C1=NC1(CCCCC1)N2O | -1% | -16% | 11% | -27% | 20µM*
O=C(CSc1nc2nc(-c3cccs3)cc(C(F)(F)F)c2c(=O)[nH]1)C(F)(F)F | -12% | 101% | 10% | -7% | 3.5µM*
COc1ccc(CCN2C(=O)CC(Sc3ncccc3C(=O)O)C2=O)cc1OC (stereo not given) | u | 0% | -9% | -2% | 11µM*
CC1(C)CC(NC(=O)Nc2ccc([N+](=O)[O-])cc2)CC(C)(C)N1 | -10% | -16% | -8% | -6%[11.4 µM] | -10%
Cc1cc(C(F)F)nn1CC(=O)NC1CCCC1 | -1% | 0% | -13% | -12% | 6%
COc1ccc(/C=C2\N=C(C)OC2=O)cc1OC | 35µM* | -8% | -5% | -21% | 16µM*
O=C(CC1Sc2ncnn2C1=O)Nc1ccccc1 (stereo not given) | u | 0% | -15% | -28% | 0.5µM*
O=C(NCc1ccc(F)cc1)c1cc2n(n1)CCCN(Cc1ccc(F)cc1)C2=O | -7% | x | x | x | -10%
O=C(CCCn1c(=O)c2cccn2c2ccc(F)cc21)NCc1ccc(Cl)cc1 | -1% | x | x | x | -2%
COc1ccccc1NC1=C(NC(C)=O)C(=O)c2ccccc2C1=O | 3% | 16% | -29% | -9% | 4µM*
O=C(NCc1ccc(F)cc1)C(=O)Nc1ccc2nc3n(c(=O)c2c1)CCCCC3 | 14% | x | x | x | 2%
N#Cc1ccc(NC(=S)Nc2ccccc2)cc1 | -10% | -3% | -4% | -8% | 45µM*
O=C1N(Cc2cccc(C(F)(F)F)c2)c2ccccc2S(=O)(=O)N1c1cccc(Cl)c1 | -1% | x | x | x | 6%
Cc1c(C(=O)N2CCCC2)oc2c1-c1nn(CC(=O)NCc3ccccc3Br)cc1CC2 | -1% | x | x | x | -29%
Clc1ccc(-c2nnc3sc(-c4ccc(Br)o4)nn23)cc1 | u | -8% | 2% | -48% | -7%
CC(C)=CCc1c2c(c3occ(-c4ccc(O)c(O)c4)c(=O)c3c1O)C=CC(C)(C)O2 | x | -21% | -2% | x | x
Cc1occc1C(=O)NCc1ccc(C(=O)O)o1 | -1% | 13% | -3% | -4% | 40µM*
CCOC(=O)c1ccc(NC(=O)Cn2nc(SC)c(S(=O)(=O)c3ccc(Cl)cc3)c2N)cc1 | 24% | x | x | x | 8%
COC(=O)c1ccc(CSc2nc(C)nc3sc(C)c(C)c23)o1 | -8% | -4% | 6% | -8% | 100µM*
